Assay outcomes: PubChem BioAssay, National Center for Advancing Translational Sciences (NCATS)
AmpC no deterg: inhibitors of E. coli AmpC beta-lactamase without detergent; P00811; AmpC nitrocefin hydrolysis, absorbance 480 nm, 0.0001% Triton; Potency, µM (top dose mostly 57.1 µM), inactives show top-dose activity change, negative = inhibition, actives largely listed as inhibitors; hit rate 0.52% among 330,000;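 note: potency is the fitted concentration of half-maximal effect; plate controls were no compound for no effect and no enzyme for full effect; nearly all actives have a fitted effect of over 20% in size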
Target sequence (P00811 whole entry, looked up): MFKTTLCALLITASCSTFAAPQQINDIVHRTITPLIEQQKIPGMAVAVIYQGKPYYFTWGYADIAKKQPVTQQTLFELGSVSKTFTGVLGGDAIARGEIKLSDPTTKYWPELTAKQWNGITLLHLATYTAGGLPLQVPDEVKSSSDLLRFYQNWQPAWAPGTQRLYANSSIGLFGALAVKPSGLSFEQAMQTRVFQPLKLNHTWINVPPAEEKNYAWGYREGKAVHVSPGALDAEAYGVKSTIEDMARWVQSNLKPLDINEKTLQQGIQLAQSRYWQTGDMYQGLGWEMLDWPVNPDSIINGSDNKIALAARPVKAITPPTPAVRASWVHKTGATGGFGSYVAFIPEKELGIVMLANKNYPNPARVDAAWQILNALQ
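20 mM phosphate pH 7.0 + 0.01% (detergent screen) or 0.0001% Triton X-100; 5.3 nM AmpC reagent; cpd preinc 15 min RT; nitrocefin (800 uM stock) to start; A480 q20 s × 4 min; Activity was normalised to no-enzyme and no-compound control wells.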
AmpC detergent: blocks E. coli AmpC beta-lactamase in detergent assay; Potency, µM (titrated, usually from 114 µM), without a hit: top-dose activity change, negative = inhibition, hits mostly inhibitors; AID 485294; hit rate 0.041% among 370,000; AmpC hydrolysis of nitrocefin, absorbance 480 nm, 0.01% Triton; P00811;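 note: potency is the fitted concentration of half-maximal effect; 0% = no-compound wells and -100% = no-enzyme wells; nearly all actives have a fitted effect of over 25% in size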
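AmpC (5.3 nM in the dispensed reagent) in 20 mM phosphate pH 7.0 with 0.01% (detergent screen) or 0.0001% Triton X-100 was preincubated with compounds for 15 min at room temperature. Nitrocefin was then added from an 800 uM solution, and hydrolysis was followed at 480 nm.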
Cycloheximide cs: counter-screen hit for Shiga toxin inhibitors, cycloheximide; max response, %; cell reporter, cycloheximide protein synthesis inhibition counterscreen; hit rate 12% among 300,000; in the data active = max response mostly above about 13%, no sharp cut-off; inactive = mostly below about 14%; note: read at 38.3 µM for the half of the compounds with a filed dose; 0% is about no effect
Shiga toxin inh: blocks Shiga toxin action in Vero cells; Vero cells, Shiga toxin protein synthesis inhibition reporter; inhibition, % at 38.7 µM; hit rate 9.2% among 290,000; AID 2315; in the data active = inhibition mostly above about 28%, no sharp cut-off; inactive = mostly below about 43%; note: 0% is about no effect
NS1 function inh: blocks influenza NS1 protein function. Potency, µM (top dose mostly 46.1 µM), inactives show at the top dose activity, positive = more growth. hit rate 0.4% among 270,000; calls by dose curve; note: potency is the fitted concentration of half-maximal effect; actives are rising curves; nearly all actives have a fitted effect of over 50% in size
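A cell-based growth assay was used: compounds that relieve NS1-induced slow growth of budding yeast raise OD600. Assay medium was yeast nitrogen base with ammonium sulphate and -URA supplement, pH 6.0, with 2% galactose.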
* hit, by the source's call; ? = inconclusive; · = not tested or not shown; + = active, no number; [ ] = dose if it differs, or a comment. The entries come from a sample that favours hits as a whole. Unless noted, calls come from the whole dose curve; as a rule, active = well fitted curve in the direction sought with a large enough effect; inconclusive = small, poorly fitted or top-dose-only effect, or another doubt; inactive = no such curve, though single readings can be large; an effect the other way counts as inactive or inconclusive.

SMILES | AmpC no deterg | AmpC detergent | Cycloheximide cs | Shiga toxin inh | NS1 function inh
N#C/C(C(=O)c1ccccc1)=C1/SC=C(N)N1c1ccccc1 | -52.6% | ? | 38.7* | 122.3* | -32.3%
S=c1nc(COc2ccccc2)[nH]c2ccccc12 | -34.8% | -8.1% | 58.1* | 116.3* | 6.8%
CCc1ccc(NC(=O)c2cc(-c3ccc4c(c3)OCO4)on2)cc1 | -6.8% | -13.1% | -1.0 | -2.6 | 2.0%
O=[N+]([O-])c1ccc2oc(-c3ccccc3)nc2c1 | -10.4% | -9.1% | 35.3* | 69.1* | ·
CCc1ccc(NC(=O)c2cc(C)no2)cc1 | -19.3% | 0.7% | 46.6* | 70.1* | -1.5%
CCCNC(=O)c1cc(C)no1 | -8.4% | 3.3% | 7.9 | 48.8 | 9.0%
CC1CCN(C(=O)C2CCC(=O)N(Cc3ccc(Cl)cc3)C2)CC1 (stereo unspecified) | 68.0% | 0.2% | -3.2 | -3.7 | 0.1%
Cc1ccc(NC(=O)C(OC(=O)c2ccc(O)cc2)c2ccccc2)cc1Cl (stereo unspecified) | 7.08µM* | -3.4% | 1.0 | 28.1 | -1.4%
Cc1ccc(C)c(NC(=O)CCc2c(C)nn(-c3ccc(N4CCCCC4)nn3)c2C)c1 | 90.8% | 9.7% | 18.0 | -2.3 | -11.4%
COc1cccc(CN2C(=O)c3ccccc3Sc3ccc(C(=O)NCCc4ccc(Cl)cc4)cc32)c1 | · | 2.0% | 1.3 | -4.5 | ·
CCN(C(=O)CSc1nccc(=O)[nH]1)C1CCCCC1 | 1.7% | · | · | · | ·
COc1ccc(CCNC(=O)CCc2c(C)nc3nc(C)nn3c2C)cc1OC | · | -4.7% | · | · | ·
CCNc1nnc(CSc2nc3ccccc3s2)s1 | -6.1% | ? | 36.8* | 59.7* | -8.8%
COc1ccccc1-n1nc(C)cc1N | -12.9% | 4.7% | -3.3 | 53.1 | ·
O=C(Nc1ccc(-c2ccc([N+](=O)[O-])cc2)cc1)c1ccccc1F | -11.9% | -3.5% | 16.1 | 12.1 | ·
COCCN(C(C)=O)c1nnc(-c2ccccn2)s1 | -11.4% | -11.5% | 18.4* | 39.0 | -47.1%
CC(C)S(=O)(=O)c1oc(-c2ccc(F)cc2)nc1S(=O)(=O)c1ccccc1 | · | 6.8% | · | · | ·
CCOc1ccccc1NC(=O)CN1C(=O)CC(c2ccc(OC)c(OC)c2)Sc2ccccc21 (stereo unspecified) | · | 11.5% | · | · | ·
COc1ccc(-c2ccc(N(C)C)cc2)cc1C1C2C=CCC(C)C2C(=O)N1Cc1ccccc1 (stereo unspecified) | · | · | 6.5 | 1.6 | ·
CC1OC(Nc2ccc(N=Nc3ccccc3)cc2)C(O)C(O)C1O (stereo unspecified) | 31.3% | -13.6% | 36.7* | 118.3* | ·
CC1S/C(=N/N=C/c2cccs2)NC1=O (stereo unspecified) | -7.4% | -1.5% | 16.1* | 20.1* | 9.4%
Cn1c(NC(=S)Nc2ccccc2)nc2ccccc21 | -24.6% | -2.5% | 47.2* | 64.8* | 6.7%
c1ccc(-c2cc(N3CCOCC3)nc(-c3ccccc3)n2)cc1 | -19.4% | -1.2% | 3.2 | -10.6 | -8.3%
Cc1ccc(-c2cc3c(n2-c2ccc(C(=O)O)cc2)CCCC3=O)cc1 | -15.5% | -23.9% | 19.1* | 64.0* | 13.4%
COc1ccc(-n2c(COc3cccc(C)c3)nnc2SCC(=O)NCc2ccco2)cc1 | 12.3% | -4.4% | 29.7* | 35.3* | -3.3%
SMILES | AmpC no deterg | AmpC detergent | Cycloheximide cs | Shiga toxin inh | NS1 function inh
CCOc1ccc(NC(=O)C2CCCN(S(=O)(=O)c3ccc(Br)s3)C2)cc1 (stereo unspecified) | · | -2.7% | · | · | ·
CC(=O)Nc1ccc2nc(-c3ccco3)[nH]c2c1 | -26.0% | 4.8% | 35.2* | 87.3* | ·
O=C(N/N=C1\CCCc2ccccc21)c1ccc([N+](=O)[O-])cc1Cl | -13.8% | -9.9% | 10.3 | 67.2 | 10.2%
COc1ccc(N(C(=O)c2cccnc2)S(=O)(=O)c2ccc(Cl)cc2)cc1 | 32.4% | -3.0% | 3.3 | -0.4 | -10.5%
CCN1CCN(C(=O)C2CCN(C(=O)Nc3ccccc3)CC2)CC1 | -21.4% | 9.1% | · | · | ·
CCOc1ccc(C(=O)N2CCCCCC2)cc1 | -5.4% | -3.1% | 0.9 | 11.3 | 2.6%
COc1ccc(C(=O)N/C(=C/c2cccs2)c2nc3ccccc3[nH]2)cc1OC | 22.7% | ? | 10.8 | -2.5 | 2.7%
S=C(NCc1cccs1)Nc1cccc(Cl)c1Cl | -19.1% | 6.9% | 29.5* | 45.4* | 5.5%
Cc1ccc(NC(=O)Cn2c(=O)cc(-c3ccccc3)c3c(C)nn(C)c32)c(Cl)c1 | · | 21.3% | · | · | ·
COc1ccc(NC(C)C(=O)N/N=C/c2ccccc2OCc2ccc(Br)cc2)cc1 (stereo unspecified) | -18.6% | 5.5% | 34.7* | 144.5* | 11.2%
CC[C@H](C)[C@H](NC(=O)[C@H](C)NC(=O)[C@@H](N)C(C)C)C(=O)N[C@H](C(=O)N[C@H](C(=O)N[C@@H](CC(C)C)C(=O)N[C@H](C(=O)N[C@@H](CCCCN)C(=O)O)C(C)C)C(C)C)[C@@H](C)O | · | · | -2.4 | -6.3 | ·
CNc1nnc(-c2ccc(OC)cc2)s1 | -15.4% | -10.0% | 32.7* | 78.1* | -8.1%
S=C(NCc1ccco1)Nc1ccc(Oc2ccc(Cl)cc2)cc1 | -54.3% | 0.2% | 0.8 | -1.6 | -6.5%
COc1ccc(-c2cc(C(=O)N/N=C(\C)c3cccnc3)c3ccccc3n2)c(OC)c1 | -2.8% | 6.0% | 18.5 | 42.0* | -10.4%
Cc1ccc(-n2cnc3cc(NCc4cccs4)ccc32)cc1 | -9.4% | -3.0% | 52.9* | 99.9* | -87.8%
COc1ccc(-c2nnc(SCC(=O)NC(C)c3ccccc3)o2)cc1OC (stereo unspecified) | 30.0% | -20.0% | -2.8 | -7.2 | -14.7%
NC(=O)c1ccc(-c2ncc(-c3ccccc3)o2)cc1 | -10.3% | 4.8% | 43.6* | 85.3* | -8.3%
Cc1cccc(C(=O)NCC(=O)NNC(=O)c2ccccc2O)c1 | -19.7% | -12.8% | · | · | ·
COc1ccccc1/C=N/Nc1nncc2ccccc12 | -31.6% | -4.1% | 45.6* | + | -0.2%
O=C(CSc1ccccc1)Nc1ccncc1 | -19.0% | -8.3% | 12.1* | 28.0 | -0.4%
CCOc1cccc(C(=O)Nc2cccc(C(C)=O)c2)c1 | -29.8% | -1.6% | 39.5* | 68.3* | -5.8%
COc1ccc(C2=CC(c3sccc3C)n3nnnc3N2)cc1 (stereo unspecified) | -53.7% | -15.1% | 40.0* | 109.3* | 8.4%
Cc1cc(C(=O)N2CCc3ccccc32)c2cc(F)ccc2n1 | -6.9% | -8.0% | 35.4* | 71.9* | 3.2%
COc1cccc(C2=CC(c3ccc(OC)c(OC)c3OC)n3nnnc3N2)c1 (stereo unspecified) | 3.4% | 8.0% | 34.7* | 91.6* | -11.8%
